Calls of active or inactive are those of the source. Rule for the calls: active = hit-call score of the fitted dose curve at least 0.9, where 1 is the maximum; inactive = score below 0.9.

The term AC50 denotes the concentration at which the activity in the assay is half-maximal.

Read-out in this experiment: TIMP metallopeptidase inhibitor 1 (TIMP1), TIMP1 (gene 7076)
As to the kind of experiment: BSK_MyoF_TIMP1: BioMAP Diversity Plus: MyoF Assay for TIMP metallopeptidase inhibitor 1 (TIMP1) Biomarker Activity (AID 2284269). Particulars: primary human lung fibroblasts. The method, then: BSK_MyoF is a cell-based, multiplexed-readout assay that uses lung fibroblasts, […], with measurements taken at 24 hours after chemical dosing in a microplate: 96-well plate.BSK_MyoF_TIMP1 is an assay component measured in the BSK_MyoF assay. It measures TIMP-1 antibody related to regulation of gene expression using ELISA technology.Data from the assay component BSK_MyoF_TIMP1 was analyzed at the endpoint, BSK_MyoF_TIMP1, in the positive analysis fitting direction relative to DMSO as the negative control and baseline of activity. Using a type of binding reporter, gain or loss-of-signal activity can be used to understand protein changes. To generalize the intended target to other relatable targets, this assay endpoint is annotated to the 'protease' intended target family, where the subfamily is 'matrix metalloproteinase'.
The levels of cell surface (or secreted, indicated by the prefix "s") biomarker endpoints were measured by ELISA. Overt cytotoxicity to cells in confluent adherent cultures (all systems other than the BT system) was assessed by measuring total protein levels using sulforhodamine B (SRB) staining in parallel cultures at the time of biomarker measurements, indicated as SRB endpoints. For proliferation assays for adherent cell types, individual cell types are cultured at sub-confluence and relative cell numbers quantified by SRB staining at time points optimized for each system (48 h: 3C and CASM3C systems; 72 h: BT and HDF3CGF systems; 96 h: SAg system). SRB was performed by staining cells with 0.1% SRB after fixation with 10% TCA and reading wells at 560 nm.Viability and proliferation of PBMC (T cells) was quantified by Alamar Blue reduction for the SAg and BT systems. For PBMC viability (referred to as PBMC Cytotoxicity within the assay endpoint names), cells were plated (75,000/well in a 96-well plate) and then chemical samples added for 1 h before addition of activators, SEB and TSST-1 (20 ng/mL final concentration each). Cells were incubated for 90 h. Then, Alamar Blue (20 uL/well) (Invitrogen, Cat DAL1100) was added for 6 h, and the plates were read with a fluorescence microplate reader at 546/580 nm (excitation/emission). For PBMC proliferation, cells were plated and activated as above but incubated for only 16 h prior to addition of Alamar Blue. Plates were read after 6 h.
As to `O=C1CCCCCCCCCCC1`, the result was inactive.
Regarding `C=C(C)C(=O)OCCCCCCCCCCCC`, the outcome was inactive.
On to `c1ccc2c(c1)[nH]c1ccccc12`, for which the outcome was inactive.
With `CC=C(C)C(C)=O`, the outcome was inactive.
For the compound `Oc1c(Cl)cc(Cl)c(Cl)c1Cl`, the AC50 is 33 µM (active).
For the compound `COc1ccc(C(=O)c2ccccc2)c(O)c1`, the result was inactive.
Same read-out and setting: as for `CCNc1nc(NC(C)(C)C)nc(OC)n1`, the entry is “inactive”; as for `C=CC(=O)NCOCCCC`, “inactive”.
Still for that read-out and setting: as for `CC(C)c1cccc(C(C)C)c1N`, the entry is “inactive”; as for `CC1(C)CC(O)CC(C)(C)N1[O]`, “inactive”; as for `CC(C)[N+](C)(CCOC(=O)C1c2ccccc2Oc2ccccc21)C(C)C`, “inactive”.
Same read-out and setting: the result for `CCCCC1C(=O)N(c2ccccc2)N(c2ccccc2)C1=O` reads “inactive”.
As for `O=C(Oc1ccccc1)c1ccccc1C(=O)Oc1ccccc1`, the result was inactive.
Same read-out and setting: the result for `CCOC(=O)C1=NOC(c2ccccc2)(c2ccccc2)C1` reads “inactive”; that for `Cc1c(O)cccc1O`, “inactive”.
Regarding `CC/C=C\CCOC(=O)c1ccccc1O`, the AC50 was 35.5 µM (active).
For `Clc1cc(Cl)c(Cl)c(Cl)c1Cl`, the result was inactive.
With `O=C1CCCCCCCCCCCN1`, the result was inactive.
The same measure, in the same setting: the result for `CCCCCCOC(=O)CCCCC(=O)OCCCCCC` reads “inactive”.
With `CC=C(C)C=CC=C(C)C`, the result was inactive.
Still for that read-out and setting: the result for `CC(C)CCCCCOC(=O)CS` reads “inactive”; that for `CCCCCCCCC(CO)CCCCCC` (stereo not given), “inactive”; that for `C=CC(=O)OCCCCCCCC(C)C`, “inactive”.
Regarding `CCOC(=O)/C=C\C(=O)OCC`, the result was inactive.
The same measure, in the same setting: the result for `CC1=CC=C(C(C)C)CC1` reads “inactive”.
On the same count and under the same terms, as for `COC(OC)(C(=O)c1ccccc1)c1ccccc1`, the entry is “inactive”.
Still for that read-out and setting: the result for `CCCCCCC=O` reads “inactive”.
Take `CCCCCCCO`: the outcome was inactive.
For the compound `C=CC(=O)OCCCCCCOC(=O)C=C`, the concentration at half-maximal activity (AC50) is 29.4 µM (active).
As for `C[N+](C)(C)CCCNS(=O)(=O)C(F)(F)C(F)(F)C(F)(F)C(F)(F)C(F)(F)C(F)(F)C(F)(F)C(F)(F)F`, the outcome was inactive.
With `CC(Cl)COP(=O)(OCC(C)Cl)OCC(C)Cl` (stereo not given), the result was inactive.
As to `CC/C=C\C/C=C\C/C=C\CCCCCCCC(=O)OC`, the AC50 was 20 µM (active).
With `Nc1cccc(N)n1`, the result was inactive.
Still for that read-out and setting: as for `CCCCCC1=CCCC1=O`, the entry is “inactive”; as for `O=C(O)C(F)(F)C(F)(F)C(F)(F)C(F)(F)C(=O)O`, “inactive”; as for `C=CC(=O)NC(C)(C)C`, “inactive”.
In the case of `C=CCCCCCCCCC=O`, the result was inactive.
Regarding `COc1ccc(C(=O)/C(Br)=C\C(=O)O)cc1`, the outcome was inactive.
Still for that read-out and setting: the result for `CCCCCCCCCCCC(C)=O` reads “inactive”.
Same read-out and setting: as for `Fc1ccc(Br)cc1`, the entry is “inactive”.

(Values after PubChem BioAssay (EPA / NIEHS).)
